Experimental data as given in the supplement of paper PMC10981050.
Several values for one entry are separate records, joined by “and”; a condition that tells them apart may be missing. Identical values can stand only once. Counter-ions that a name gives are not always drawn.

Experiments:
Assay in all cases: cell viability relative to vehicle control; higher = less cytotoxic
Details in all cases: 10 µM
[1] = tested on: K562
In short: (§1)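 Mutant clones made by CRISPR editing and their isogenic wild-type counterparts, from four leukaemia lines, were exposed to a single 10 µM dose of each library compound for 48 h. The supernatant was then removed and CellTiter-Glo luminescence was read. Viability was reported as percent of the on-plate vehicle control.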

[2] = tested on: MARIMO
In short: as §1

[3] = tested on: MOLM14
In short: as §1

[4] = tested on: OCI-AML2
In short: as §1

Row | SMILES | cell viability ([1]; SRSF2 genotype: SRSF2 P95H/wt) | cell viability ([1]; SRSF2 genotype: SRSF2 wt/wt) | cell viability ([2]; SRSF2 genotype: SRSF2 P95H/wt) | cell viability ([2]; SRSF2 genotype: SRSF2 wt/wt) | cell viability ([3]; SRSF2 genotype: SRSF2 P95H/wt) | cell viability ([3]; SRSF2 genotype: SRSF2 wt/wt) | cell viability ([4]; SRSF2 genotype: P95H/wt) | cell viability ([4]; SRSF2 genotype: wt/wt)
1 | COC(=O)c1ccc(O)cc1 [Methyl 4-hydroxybenzoate] | 93% and 82.6% | 88.2% | 90.5% | 94.1% | 91.9% | 95.5% | 91.2% | 90.5%
2 | C=CC(=O)N1CCN(CCCn2c(=O)c(-c3c(Cl)c(OC)cc(OC)c3Cl)cc3cnc(NC)nc32)CC1 | 85.1% and 88.1% | 86.8% | 63.3% | 72.7% | 85.3% | 88.1% | 65.2% | 69.4%
3 | CN1CCC(=C2c3ccccc3CCn3c(C=O)cnc32)CC1 [Alcaftadine] | 102% and 104% | 100% | 100% | 94.7% | 99.7% | 99.4% | 109% | 97.4%
4 | O=C(O)C(=O)O [Oxalic acid] | 99% and 94.9% | 90% | 95.8% | 94.5% | 95.2% | 94.3% | 99.2% | 99.6%
5 | CNC(=O)c1nn(C)c2c1C(C)(C)Cc1cnc(Nc3ccc(N4CCN(C)CC4)cc3)nc1-2 | 34% and 36.5% | 25.2% | 21.4% | 22.6% | 16% | 5.62% | 13.8% | 19.4%
6 | C[C@H](N[C@@H](CCc1ccccc1)C(=O)O)C(=O)N1CCC[C@H]1C(=O)O [Enalaprilat dihydrate] | 103% and 100% | 100% | 98.7% | 109% | 102% | 103% | 99.4% | 108%
7 | CC(C)c1nc(CN(C)C(=O)N[C@H](C(=O)N[C@@H](Cc2ccccc2)C[C@H](O)[C@H](Cc2ccccc2)NC(=O)OCc2cncs2)C(C)C)cs1 [Ritonavir] | 89.2% and 88.4% | 82.6% | 81.9% | 95% | 81.8% | 88.3% | 102% | 89.3%
8 | CCC[C@@H]1C[C@@H](C(=O)N[C@@H]([C@H]2O[C@H](SC)[C@H](O)[C@@H](O)[C@H]2O)[C@@H](C)O)N(C)C1 [Lincomycin hydrochloride (Lincocin)] | 102% and 79.7% | 82.2% | 88.7% | 95.2% | 92.6% | 91.7% | 79.5% | 93.9%
9 | C=C1[C@H](CO)[C@@H](O)C[C@@H]1n1cnc2c(=O)[nH]c(N)nc21 [Entecavir] | 109% and 104% | 103% | 94.8% | 101% | 101% | 106% | 79.5% | 93.7%
10 | CCCCCCCCc1ccc(CCC(N)(CO)CO)cc1 [Fingolimod (FTY720) HCl] | 0.63% | 0.58% | 0.4% | 0.42% | 0.4% | 0.39% | 0.36% | 0.44%
11 | CC(C)OC(=O)CCC/C=C\C[C@@H]1[C@@H](/C=C/C(F)(F)COc2ccccc2)[C@H](O)C[C@@H]1O [Tafluprost] | 85.8% and 90.8% | 92.1% | 85% | 96.2% | 89.3% | 97.7% | 90.6% | 95%
12 | CC(C)[C@H](C(=O)Nc1ccc(C(=O)NO)cc1)c1ccccc1 | 1.61% and 11.3% | 3.69% | 5.31% | 12.1% | 0.73% | 0.52% | 2.49% | 4.03%
13 | CC(C)OC(=O)C(C)(C)Oc1ccc(C(=O)c2ccc(Cl)cc2)cc1 [Fenofibrate (Tricor, Trilipix)] | 80.4% and 86.4% | 85.1% | 79.2% | 81.2% | 93.7% | 98.5% | 67.1% | 82.8%
14 | O=C(O)[C@H](O)c1ccccc1 [(R)-(-)-Mandelic acid] | 94% and 92.9% | 89.4% | 91.2% | 105% | 91.8% | 92.6% | 98.2% | 106%
15 | CC[C@@H]1[C@H]2CCCCN3[C@H]2[C@H](C[C@H]3[C@@H]2C[C@H](C)C(=O)O2)[C@@H]2[C@H]1OC(=O)[C@H]2C [Tuberostemonine] | 84.4% and 95% | 88.8% | 83.6% | 89.3% | 64% | 97.8% | 107% | 100%
16 | CN1CCN2c3ccccc3Cc3ccccc3C2C1 (stereo not given) [Mianserin HCl] | 92.5% and 97.9% | 92.2% | 83.7% | 86.5% | 93.5% | 97.8% | 91.2% | 86.4%
17 | O=c1oc2c(O)c(O)cc3c(=O)oc4c(O)c(O)cc1c4c23 [Ellagic acid] | 92.7% and 105% | 93.7% | 96.3% | 105% | 106% | 103% | 101% | 101%
18 | Cc1cc(C)c(S(=O)(=O)n2cc(C)cc2C)c(C)c1 | 90.6% and 98.6% | 95.1% | 90.8% | 88.4% | 84.7% | 92.2% | 99.7% | 102%
19 | CN1c2cc(O)c(N=NC(N)=O)cc2CC1S(=O)(=O)O (stereo not given) [Carbazochrome sodium sulfonate] | 99.4% and 97% | 95.2% | 92.7% | 98.7% | 97% | 99.3% | 99.1% | 106%
20 | COC(=O)C1=COC(OC2OC(CO)C(O)C(O)C2O)C2C(C)CC(=O)C12O (stereo not given) [Hastatoside] | 108% and 101% | 107% | 104% | 99.3% | 108% | 104% | 99.5% | 102%

Row | SMILES | cell viability ([1]; SRSF2 genotype: SRSF2 P95H/wt) | cell viability ([1]; SRSF2 genotype: SRSF2 wt/wt) | cell viability ([2]; SRSF2 genotype: SRSF2 P95H/wt) | cell viability ([2]; SRSF2 genotype: SRSF2 wt/wt) | cell viability ([3]; SRSF2 genotype: SRSF2 P95H/wt) | cell viability ([3]; SRSF2 genotype: SRSF2 wt/wt) | cell viability ([4]; SRSF2 genotype: P95H/wt) | cell viability ([4]; SRSF2 genotype: wt/wt)
21 | CCC[C@H](NC(=O)[C@@H]1[C@H]2CCC[C@H]2CN1C(=O)[C@@H](NC(=O)[C@@H](NC(=O)c1cnccn1)C1CCCCC1)C(C)(C)C)C(=O)C(=O)NC1CC1 [Telaprevir (VX-950)] | 87.5% and 92% | 80.2% | 68.6% | 86.1% | 89.5% | 99.2% | 85.9% | 98.7%
22 | CC(=O)O[C@]1(C(C)=O)CC[C@H]2[C@@H]3CCC4=CC(=O)CCC4=C3[C@@H](c3ccc(N(C)C)cc3)C[C@@]21C [Ulipristal acetate] | 91% and 94.2% | 86.7% | 81.7% | 95.2% | 82.3% | 93.6% | 84.6% | 89.5%
23 | O=C(c1ccccc1)C(O)O [Phenylglyoxal hydrate] | 95.7% and 96.9% | 104% | 86.3% | 86.1% | 67.8% | 66% | 81.6% | 100%
24 | CN1CCN(c2ccc(Nc3cc(-c4cccc(-n5ccc6cc(C7CC7)cc(F)c6c5=O)c4CO)cn(C)c3=O)nc2)CC1 | 15.9% and 12.5% | 29.8% | 18.2% | 0.49% | 0.81% | 1.57% | 2.87% | 4.49%
25 | C[C@H]1C[C@H]2[C@@H]3C[C@H](F)C4=CC(=O)C=C[C@]4(C)[C@@]3(F)[C@@H](O)C[C@]2(C)[C@@]1(O)C(=O)CO [Diflorasone] | 101% and 99.2% | 105% | 109% | 113% | 92.1% | 98.9% | 92.7% | 120%
26 | CC#CC(=O)N1CCC[C@H]1c1nc(-c2ccc(C(=O)Nc3ccccn3)cc2)c2c(N)nccn12 [Acalabrutinib (ACP-196)] | 93.2% and 96.6% | 94.1% | 101% | 113% | 95.4% | 100% | 90.2% | 96.9%
27 | Cc1nc(-c2cn3c(n2)-c2ccc(-c4cnn(C(C)(C)C(N)=O)c4)cc2OCC3)n(C(C)C)n1 | 74.5% and 79.4% | 72.8% | 45.2% | 42% | 32.3% | 40.1% | 8.91% | 22.8%
28 | C#CCC(Cc1cnc2nc(N)nc(N)c2n1)c1ccc(C(=O)N[C@@H](CCC(=O)O)C(=O)O)cc1 (stereo not given in full) [Pralatrexate(Folotyn)] | 98.1% and 106% | 45.8% | 109% | 108% | 102% | 73.9% | 98.6% | 104%
29 | O=c1[nH]c(=O)n([C@H]2C[C@H](O)[C@@H](CO)O2)cc1/C=C/Br [Brivudine] | 97.4% and 92% | 103% | 101% | 102% | 95.6% | 105% | 99.8% | 107%
30 | CNc1nc(-c2ccc3c(N)n[nH]c3c2)cc(N2C[C@@H](C(=O)NC3CCCCC3)CC[C@H]2C)n1 | 78.3% and 74.9% | 73.5% | 72.1% | 72.8% | 42.3% | 39.5% | 47.6% | 40.7%
31 | COC(=O)C1=COC(OC2OC(CO)C(O)C(O)C2O)C2C(CO)=CC(O)C12 (stereo not given) | 105% and 104% | 109% | 105% | 93.2% | 105% | 107% | 98.6% | 98.7%
32 | COc1ccc2c(c1)c(CC(=O)OCC(=O)O)c(C)n2C(=O)c1ccc(Cl)cc1 [Acemetacin (Emflex)] | 101% and 98.4% | 93.5% | 97.8% | 94.9% | 95.4% | 98.6% | 108% | 104%
33 | CCCC(CCC)C(=O)O [Divalproex sodium] | 105% and 102% | 103% | 101% | 111% | 105% | 105% | 93.3% | 108%
34 | CC(NC(=O)C(O)c1cc(F)cc(F)c1)C(=O)NC1C(=O)N(C)c2ccccc2-c2ccccc21 (stereo not given) | 99.5% and 96.4% | 99.2% | 96.1% | 97.8% | 102% | 105% | 98.7% | 96.8%
35 | Clc1ccc(C2(c3ccc(-c4cn[nH]c4)cc3)CCNCC2)cc1 | 44.6% and 48.5% | 34.5% | 40.3% | 45% | 24.2% | 12.5% | 21.6% | 27.4%
36 | O=CC(O)C(O)C(O)C(O)COC1OC(COC2OC(CO)C(O)C(O)C2O)C(O)C(O)C1O (stereo not given) [Manninotriose] | 112% and 107% | 110% | 97.8% | 97.1% | 103% | 104% | 108% | 104%
37 | COc1ccc(C2CC(=O)c3c(O)cc(OC4OC(COC5OC(C)C(O)C(O)C5O)C(O)C(O)C4O)cc3O2)cc1 (stereo not given) [Didymin] | 107% and 103% | 112% | 108% | 105% | 106% | 111% | 104% | 103%
38 | CN1C(N)=N[C@](C)(c2cc(NC(=O)c3ccc(F)cn3)ccc2F)CS1(=O)=O [Verubecestat (MK-8931)] | 92.7% and 98.7% | 98.3% | 88.9% | 96.1% | 94.4% | 100% | 99.9% | 97.1%
39 | Nc1[nH]cnc2ncnc1-2 [Adenine sulfate] | 108% and 94.6% | 99.3% | 94.7% | 103% | 93.5% | 99.7% | 102% | 112%
40 | OCCc1c[nH]c2ccccc12 [Tryptophol] | 102% and 92.7% | 94.7% | 100% | 110% | 97.8% | 99.4% | 90.5% | 111%
